Among the data in ChEMBL document CHEMBL3988442, “University of Dundee, Small-Polar-MMV Screening Library” (2021) are Percent Effect values, retold here.

For some of these results: Results with a measured potency or affinity are listed apart.

Holding throughout (set-up): scale not given: direction of the effect not stated beside the values
For assay [1], the target named is Protein translocase subunit SecA (Escherichia coli (strain K12)) (UniProt P10408). Description: Assay to Identify E. coli SecA ATPase Inhibitors. In kind it is functional. To be noted: 30 µM.
Sequence of Protein translocase subunit SecA (Escherichia coli (strain K12)) (P10408 whole entry): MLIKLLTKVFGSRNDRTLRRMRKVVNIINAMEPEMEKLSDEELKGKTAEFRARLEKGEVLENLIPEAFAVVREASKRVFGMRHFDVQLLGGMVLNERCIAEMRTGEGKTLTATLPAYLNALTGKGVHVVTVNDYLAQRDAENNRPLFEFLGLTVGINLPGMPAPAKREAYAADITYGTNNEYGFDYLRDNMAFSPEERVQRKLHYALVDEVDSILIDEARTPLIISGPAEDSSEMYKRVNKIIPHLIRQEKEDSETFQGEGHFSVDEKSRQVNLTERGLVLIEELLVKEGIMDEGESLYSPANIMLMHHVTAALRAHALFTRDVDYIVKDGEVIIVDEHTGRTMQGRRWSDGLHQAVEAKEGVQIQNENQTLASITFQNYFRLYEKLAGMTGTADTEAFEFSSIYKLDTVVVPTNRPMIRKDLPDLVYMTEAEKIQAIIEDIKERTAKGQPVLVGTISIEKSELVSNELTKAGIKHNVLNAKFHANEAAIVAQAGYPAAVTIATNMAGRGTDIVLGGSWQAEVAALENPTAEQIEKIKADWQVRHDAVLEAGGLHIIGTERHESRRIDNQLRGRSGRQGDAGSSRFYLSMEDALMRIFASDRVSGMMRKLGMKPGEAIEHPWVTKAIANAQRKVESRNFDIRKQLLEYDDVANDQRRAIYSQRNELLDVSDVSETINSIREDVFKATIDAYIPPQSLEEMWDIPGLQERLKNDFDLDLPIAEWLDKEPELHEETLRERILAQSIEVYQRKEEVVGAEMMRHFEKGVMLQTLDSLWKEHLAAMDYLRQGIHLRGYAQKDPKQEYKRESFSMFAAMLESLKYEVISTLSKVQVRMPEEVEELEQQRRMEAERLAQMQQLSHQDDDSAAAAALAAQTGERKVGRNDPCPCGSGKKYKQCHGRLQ
For assay [2], the target named is T1, Ubiquitin-activating enzyme e1, putative (Leishmania donovani (strain BPK282A1)) (UniProt E9BSI1).
T1 sequence (whole entry): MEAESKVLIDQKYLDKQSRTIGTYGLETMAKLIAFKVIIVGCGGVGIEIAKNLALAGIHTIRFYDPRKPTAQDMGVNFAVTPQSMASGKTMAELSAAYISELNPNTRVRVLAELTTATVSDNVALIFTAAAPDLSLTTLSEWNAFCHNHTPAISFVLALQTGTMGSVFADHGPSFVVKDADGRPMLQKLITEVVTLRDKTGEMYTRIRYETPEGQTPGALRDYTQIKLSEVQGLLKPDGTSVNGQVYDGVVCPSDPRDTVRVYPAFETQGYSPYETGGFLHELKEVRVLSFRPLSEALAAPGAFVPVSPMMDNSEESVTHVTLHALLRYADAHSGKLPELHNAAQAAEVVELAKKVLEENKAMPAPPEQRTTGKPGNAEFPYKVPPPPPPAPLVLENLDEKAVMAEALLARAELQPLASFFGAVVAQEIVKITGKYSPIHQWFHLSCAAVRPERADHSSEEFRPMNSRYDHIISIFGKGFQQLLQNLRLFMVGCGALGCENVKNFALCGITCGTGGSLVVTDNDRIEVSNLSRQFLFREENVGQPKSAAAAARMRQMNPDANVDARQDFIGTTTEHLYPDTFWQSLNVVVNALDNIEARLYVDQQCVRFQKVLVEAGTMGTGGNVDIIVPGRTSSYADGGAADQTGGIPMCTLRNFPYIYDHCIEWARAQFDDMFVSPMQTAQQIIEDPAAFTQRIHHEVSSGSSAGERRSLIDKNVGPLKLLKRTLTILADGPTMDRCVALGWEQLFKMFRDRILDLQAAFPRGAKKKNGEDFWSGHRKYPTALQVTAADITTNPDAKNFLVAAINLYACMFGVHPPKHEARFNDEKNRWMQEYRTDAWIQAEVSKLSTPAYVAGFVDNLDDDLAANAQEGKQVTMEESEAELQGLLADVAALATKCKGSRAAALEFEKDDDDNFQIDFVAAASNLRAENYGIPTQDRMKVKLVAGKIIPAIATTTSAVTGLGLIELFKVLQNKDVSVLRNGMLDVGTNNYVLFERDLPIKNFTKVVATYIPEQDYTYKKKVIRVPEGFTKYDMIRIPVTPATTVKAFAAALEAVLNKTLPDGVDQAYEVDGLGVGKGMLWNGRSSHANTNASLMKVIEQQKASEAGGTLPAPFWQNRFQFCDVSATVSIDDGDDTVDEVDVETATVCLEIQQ
As to the kind of experiment: Leishmania donovani Ubiquitin Activating Enzyme (LdE1). In kind it is functional. To be noted: 30 µM.

Assay [3] concerns the target AMP-activated protein kinase, AMPK (Homo sapiens) (UniProt P54646+O43741+P54619+Q9UGJ0+Q9Y478+Q13131+Q9UGI9). As to the kind of experiment: AMP-dependent Kinase enzyme assay. An in vitro enzyme assay that detects ADP turnover that is directly proportional to AMPK activity. This uses naive AMPK that is activated during the assay with MK-8722. It counts as functional. Conditions: 30 µM.

The target in assay [4] is Sialic acid-binding Ig-like lectin 9 (Homo sapiens) (UniProt Q9Y336). Description: Hs-Siglec9 ALPHAscreen SOP 20170721. To be noted: 10 µM. For orientation: In Alpha technology, singlet oxygen from a donor bead excites a nearby acceptor bead.
Sequence of Sialic acid-binding Ig-like lectin 9 (Homo sapiens) (Q9Y336 whole entry): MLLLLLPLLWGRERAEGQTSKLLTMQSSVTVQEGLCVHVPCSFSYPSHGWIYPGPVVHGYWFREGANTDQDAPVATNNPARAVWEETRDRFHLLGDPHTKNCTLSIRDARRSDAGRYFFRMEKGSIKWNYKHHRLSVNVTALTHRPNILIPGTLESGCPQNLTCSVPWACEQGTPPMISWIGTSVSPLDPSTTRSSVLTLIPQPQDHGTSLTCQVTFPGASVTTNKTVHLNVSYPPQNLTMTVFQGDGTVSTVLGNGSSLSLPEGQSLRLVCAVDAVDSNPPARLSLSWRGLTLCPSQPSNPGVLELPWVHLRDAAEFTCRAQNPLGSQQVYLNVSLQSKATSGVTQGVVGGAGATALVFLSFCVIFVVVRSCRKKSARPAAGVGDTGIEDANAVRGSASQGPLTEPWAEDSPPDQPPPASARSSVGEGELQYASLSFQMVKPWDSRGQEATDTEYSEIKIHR
In a further assay the test system is Trypanosoma cruzi. Description: Trypanosoma cruzi phosphomannomutase and mannose-1-phosphate guanylyltransferase assay. In kind it is functional. To be noted: 10 µM.
The target in assay [5] is T2, Arginase-2, mitochondrial (Homo sapiens) (UniProt P78540).
T2 sequence (whole entry): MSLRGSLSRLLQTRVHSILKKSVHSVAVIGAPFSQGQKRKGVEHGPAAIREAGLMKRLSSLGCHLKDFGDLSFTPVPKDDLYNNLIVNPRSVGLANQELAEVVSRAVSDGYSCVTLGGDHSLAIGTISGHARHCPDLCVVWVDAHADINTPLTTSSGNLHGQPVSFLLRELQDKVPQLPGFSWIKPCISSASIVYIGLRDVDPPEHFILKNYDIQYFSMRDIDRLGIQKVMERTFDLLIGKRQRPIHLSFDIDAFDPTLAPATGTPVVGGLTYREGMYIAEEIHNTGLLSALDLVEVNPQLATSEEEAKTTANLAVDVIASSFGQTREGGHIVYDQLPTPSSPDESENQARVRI
Description: in vitro enzyme assay to detect the production of urea directly proportional to the activity of Arginase II. Also: in the data most compounds retested in dose-response had high values. In kind it is functional. Conditions: 33.3 µM.

The target in assay [6] is T3, Proteasome subunit beta (Trypanosoma cruzi) (UniProt O96673).
T3 sequence (whole entry): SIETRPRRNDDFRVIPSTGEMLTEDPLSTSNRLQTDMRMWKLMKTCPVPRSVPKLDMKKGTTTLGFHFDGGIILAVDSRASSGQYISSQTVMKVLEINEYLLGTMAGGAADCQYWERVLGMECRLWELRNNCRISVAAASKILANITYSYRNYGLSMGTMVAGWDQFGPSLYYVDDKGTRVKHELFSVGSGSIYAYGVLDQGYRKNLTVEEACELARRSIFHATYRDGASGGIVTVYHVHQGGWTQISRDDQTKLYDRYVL
Description: Trypanosoma cruzi proteasome chymotrypsin-like activity (TcProtChymo) assay. Also: in the data most compounds retested in dose-response had high values. Conditions: 9.37 µM. In kind it is functional.

Another assay is filed under the species Homo sapiens. As to the kind of experiment: To identify inhibition of the IFN signalling (Jak-Stat) pathway via expression of an eGFP reporter gene under the control of an IFN-stimulated response element (ISRE) containing MxA promoter. It counts as functional. Conditions: 30 µM.
For assay [7], the target named is T4, Tyrosyl-tRNA synthetase, putative (Trypanosoma cruzi (strain CL Brener)) (UniProt Q4DSP6).
T4 sequence (whole entry): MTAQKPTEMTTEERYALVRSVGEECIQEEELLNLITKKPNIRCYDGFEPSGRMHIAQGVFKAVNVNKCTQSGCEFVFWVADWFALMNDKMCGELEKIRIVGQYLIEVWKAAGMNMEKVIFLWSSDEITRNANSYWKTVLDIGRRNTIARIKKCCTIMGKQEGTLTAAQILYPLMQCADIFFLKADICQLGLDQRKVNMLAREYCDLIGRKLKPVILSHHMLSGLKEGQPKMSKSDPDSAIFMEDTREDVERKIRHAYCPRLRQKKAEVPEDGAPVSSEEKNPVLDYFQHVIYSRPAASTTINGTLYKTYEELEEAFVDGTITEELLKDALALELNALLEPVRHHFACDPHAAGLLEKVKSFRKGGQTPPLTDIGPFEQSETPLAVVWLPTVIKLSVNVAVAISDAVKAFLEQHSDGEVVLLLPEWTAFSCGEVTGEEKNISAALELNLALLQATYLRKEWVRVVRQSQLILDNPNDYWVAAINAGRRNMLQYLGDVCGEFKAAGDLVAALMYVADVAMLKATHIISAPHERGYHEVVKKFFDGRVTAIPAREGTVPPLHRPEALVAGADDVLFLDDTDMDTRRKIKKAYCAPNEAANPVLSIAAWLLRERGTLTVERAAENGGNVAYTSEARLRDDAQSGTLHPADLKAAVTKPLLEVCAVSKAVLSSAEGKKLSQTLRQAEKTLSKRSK
Description: Trypanosoma cruzi tyrosyl tRNA synthetase (TcYRS) _High Tyrosine SOP. Also: in the data most compounds retested in dose-response had high values. It counts as functional. Conditions: 30 µM.

Assay [8] addresses T4, Tyrosyl-tRNA synthetase, putative (Trypanosoma cruzi (strain CL Brener)). As to the kind of experiment: Trypanosoma cruzi tyrosyl tRNA synthetase (TcYRS) SOP. In kind it is functional. Conditions: 30 µM.
The target of assay [9] is Chromo domain-containing protein 1 (Saccharomyces cerevisiae (strain ATCC 204508 / S288c) (Baker's yeast)) (UniProt P32657). As to the kind of experiment: ScCHD-1 Enzyme Inhibition Assay. Also: in the data most compounds retested in dose-response had high values. In kind it is functional. Conditions: 30 µM.
Sequence of Chromo domain-containing protein 1 (Saccharomyces cerevisiae (strain ATCC 204508 / S288c) (Baker's yeast)) (P32657 whole entry, the tested form may be a part): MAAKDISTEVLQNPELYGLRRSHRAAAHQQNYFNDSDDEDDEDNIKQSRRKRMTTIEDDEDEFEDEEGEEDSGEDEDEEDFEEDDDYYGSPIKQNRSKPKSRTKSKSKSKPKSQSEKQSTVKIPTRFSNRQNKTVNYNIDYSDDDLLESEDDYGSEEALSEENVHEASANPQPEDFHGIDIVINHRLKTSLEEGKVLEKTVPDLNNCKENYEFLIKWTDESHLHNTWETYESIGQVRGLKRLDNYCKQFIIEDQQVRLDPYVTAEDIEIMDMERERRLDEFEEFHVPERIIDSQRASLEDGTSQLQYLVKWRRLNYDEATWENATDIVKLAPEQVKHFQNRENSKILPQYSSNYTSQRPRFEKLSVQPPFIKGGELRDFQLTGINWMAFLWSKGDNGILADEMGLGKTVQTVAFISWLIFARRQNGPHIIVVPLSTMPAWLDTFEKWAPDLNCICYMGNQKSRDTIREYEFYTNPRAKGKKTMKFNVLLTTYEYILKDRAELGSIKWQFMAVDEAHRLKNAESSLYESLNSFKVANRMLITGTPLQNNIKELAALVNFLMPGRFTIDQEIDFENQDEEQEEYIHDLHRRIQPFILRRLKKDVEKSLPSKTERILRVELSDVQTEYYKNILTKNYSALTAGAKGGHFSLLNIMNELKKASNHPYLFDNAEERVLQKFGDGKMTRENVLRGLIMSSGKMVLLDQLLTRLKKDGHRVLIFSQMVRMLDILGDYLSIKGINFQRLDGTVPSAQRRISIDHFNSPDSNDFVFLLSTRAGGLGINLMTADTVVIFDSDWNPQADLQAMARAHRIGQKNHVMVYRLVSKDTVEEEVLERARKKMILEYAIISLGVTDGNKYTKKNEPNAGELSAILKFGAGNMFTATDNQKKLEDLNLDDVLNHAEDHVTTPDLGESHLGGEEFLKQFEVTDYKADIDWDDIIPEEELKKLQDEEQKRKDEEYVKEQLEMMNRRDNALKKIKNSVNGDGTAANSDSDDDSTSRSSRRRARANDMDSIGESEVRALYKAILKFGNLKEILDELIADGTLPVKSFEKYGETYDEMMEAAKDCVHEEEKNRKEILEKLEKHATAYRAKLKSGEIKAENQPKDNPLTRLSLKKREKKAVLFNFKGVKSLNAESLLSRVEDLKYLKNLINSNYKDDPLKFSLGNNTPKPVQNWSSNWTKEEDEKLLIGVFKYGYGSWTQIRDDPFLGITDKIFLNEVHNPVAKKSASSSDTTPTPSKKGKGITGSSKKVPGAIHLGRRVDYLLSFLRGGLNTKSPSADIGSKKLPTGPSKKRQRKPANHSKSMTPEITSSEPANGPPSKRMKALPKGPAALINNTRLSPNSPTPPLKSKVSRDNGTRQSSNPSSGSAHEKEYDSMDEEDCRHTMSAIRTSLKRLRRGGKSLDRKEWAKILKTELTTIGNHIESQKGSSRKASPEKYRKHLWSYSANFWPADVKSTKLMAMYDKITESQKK

In the case of `Cc1nc(Nc2nccs2)cc(C2CCCN2C2CCOCC2)n1` (stereo unspecified), the Percent Effect was -6.58% in assay [1]; 12.2% in assay [2]; 4.38% in assay [3]; 1.96% in [4]; 4.35% with Trypanosoma cruzi; -3.48% in [5]. Further, the Percent Effect is 8.89% in assay [6]; 6.9% in the assay listed under Homo sapiens; 6.45% in assay [7]; 14.3% in assay [8]; -16.1% in assay [9].

In the case of `O=C(c1ccc[nH]1)N1CCCC2(CCN(c3ccsc3)C2=O)C1` (stereo unspecified), the Percent Effect is -0.928% in assay [1]; -2.6% in [2]; 11.3% in [3]; 3.88% in assay [4]; -3.06% with Trypanosoma cruzi; -5.81% in assay [5]. For the same molecule, the Percent Effect was 1.57% in [6]; 4.99% in the assay filed under Homo sapiens; -3.17% in [7]; -3.85% in assay [8]; -1.57% in assay [9].

Turning to `CCCNC(=O)c1cnc(N(C)C)nc1COC`, the Percent Effect in assay [1] was -3.99%; in assay [2], 9.33%; in assay [3] it was 7.82%; in assay [4], 8.88%; in the assay on Trypanosoma cruzi, 2.75%; in [5] it was -2.99%. Also, the Percent Effect is 8.69% in assay [6]; 13.2% in the assay filed under Homo sapiens; 1.06% in assay [7]; 10.3% in assay [8]; -3.99% in [9].

In the case of `CCCn1nc2c(cc1=O)CN(CCS(C)(=O)=O)CC2`, the Percent Effect is -6.22% in assay [1]; -5.41% in assay [2]; -30.8% in assay [3]; 22.6% in assay [4]; 2.17% in the assay on Trypanosoma cruzi; -6.01% in assay [5]. In addition, the Percent Effect in assay [6] is 7.75%; in the assay listed under Homo sapiens it was 7.82%; in assay [7] it was 8.37%; in assay [8] it was 16.1%; in assay [9] it was -11.1%.

Take `CCOC(=O)[C@]12CCCN(Cc3ccco3)C[C@H]1CN(CCN(C)C)C2`: the Percent Effect in assay [1] was -2.71%; in assay [2] it was 7.79%; in [3], 3.96%; in assay [4], 8.64%; in the assay with Trypanosoma cruzi, -0.888%; in assay [5] it was -0.645%. The Percent Effect is 14.4% in [6]; 2.34% in the assay listed under Homo sapiens; 1.06% in [7]; 8.97% in [8]; -6.8% in assay [9].

As to `CCCNC(=O)C(C)n1cc(Br)cn1` (stereo unspecified), the Percent Effect in assay [1] was -2.1%; in [2], 7.79%; in assay [3], -0.549%; in assay [4] it was 2.6%; in the assay with Trypanosoma cruzi it was -1.87%; in assay [5], -194%. The Percent Effect is 5.49% in assay [6]; -4.17% in the assay filed under Homo sapiens; 4.3% in assay [7]; 18.5% in assay [8]; 0.506% in assay [9].

As for `CCN(CC)C(=O)CCNC(=O)N1CCC(c2ccccc2)C1` (stereo unspecified), the Percent Effect in assay [1] was -1.34%; in assay [2], 0%; in [3] it was -3.55%; in [4], 1.13%; in the assay on Trypanosoma cruzi, 0.772%; in [5], -4.29%. For the same molecule, the Percent Effect was 0.172% in [6]; 15.7% in the assay filed under Homo sapiens; 0.529% in assay [7]; 4.88% in [8]; 0.238% in [9].

For `CC(=O)c1cccc(S(=O)(=O)N2CSCC2C(=O)NCC(F)(F)F)c1` (stereo unspecified), the Percent Effect in [1] was -3.05%; in assay [2] it was 3.8%; in assay [3], 7.23%; in assay [4], 3.21%; in the assay with Trypanosoma cruzi, -0.103%; in assay [5], -7.1%. Moreover, the Percent Effect was 10.5% in assay [6]; 2.46% in the assay listed under Homo sapiens; 9.38% in assay [7]; 22.8% in [8]; -23.2% in assay [9].

As for `CNC(=O)c1cc2c(nc1NCC(C)C)CCN(S(=O)(=O)C1CC1)CC2`, the Percent Effect is -6.06% in assay [1]; 2.7% in assay [2]; 5.7% in assay [3]; -6.06% in assay [4]; -3.23% with Trypanosoma cruzi; -1.24% in assay [5]. Further, the Percent Effect in assay [6] was -7.64%; in the assay listed under Homo sapiens, -2.8%; in assay [7] it was 2.15%; in [8], 8.64%; in [9], -4.29%.

In the case of `CC(NC(=O)COc1nc(C(C)(C)C)no1)c1ccco1` (stereo unspecified), the Percent Effect in assay [1] is -6.83%; in assay [2] it was 2.7%; in [3], 5.6%; in assay [4] it was 2.63%; with Trypanosoma cruzi, 4.25%; in [5], 2.86%. Further, the Percent Effect is 3.45% in assay [6]; -3.88% in the assay listed under Homo sapiens; 4.76% in assay [7]; 9.76% in assay [8]; -1.56% in assay [9].

As to `O=C1NC(c2ccccc2)=N[C@@]12CC[C@@H]1CN(Cc3ccccc3)C[C@@H]12`, the Percent Effect in assay [1] is -1.1%; in assay [2] it was 10.7%; in assay [3], -2.75%; in assay [4], 0.12%; in the assay with Trypanosoma cruzi it was 2.12%; in assay [5], -43.5%. The Percent Effect in [6] is 7.18%; in the assay listed under Homo sapiens, 3.72%; in [7], 10.4%; in [8] it was 27.5%; in [9] it was -8.07%.
